Measured values published in PubChem BioAssay (NCI).
The panel holds about 83,000 compounds, 20% with a hit somewhere; the sample as a whole holds those more often.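 Treatment: one concentration, 48 hours, 96-well format. Scoring: percent growth, with anything below 10 considered active.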 Calls of active or inactive are those of the source.

Assays:
Experiment in all cases: NCI-60 one-dose screen, 48 h (100 = growth as untreated, 0 = no growth, -100 = all killed)
Conditions in all cases: 10 µM unless noted
SK-MEL-2 melanoma = tested on: SK-MEL-2 melanoma
EKVX NSCLC = tested on: EKVX NSCLC
SN12C renal = tested on: SN12C renal
UO-31 renal = tested on: UO-31 renal
TK-10 renal = tested on: TK-10 renal
ACHN renal = tested on: ACHN renal
CAKI-1 renal = tested on: CAKI-1 renal
A498 renal = tested on: A498 renal
CCRF-CEM leukemia = tested on: CCRF-CEM leukemia
MOLT-4 leukemia = tested on: MOLT-4 leukemia

Measured: growth

COc1ccc(C2c3ccc4ccccc4c3Oc3nc(C)[nH]c(=O)c32)cc1 (stereo not given)
active: UO-31 renal -97.5%
inactive: SK-MEL-2 melanoma 112% | EKVX NSCLC 103% | SN12C renal 99.4% | TK-10 renal 116% | ACHN renal 92.3% | CAKI-1 renal 73.9% | A498 renal 92.5% | CCRF-CEM leukemia 106% | MOLT-4 leukemia 115%

Cc1ccc(-n2nc3c(c(C#N)c2=O)CC(c2ccccc2Cl)C([N+](=O)[O-])=C3O)cc1 (stereo not given)
inactive: SK-MEL-2 melanoma 99.2% | EKVX NSCLC 90.2% | SN12C renal 108% | UO-31 renal 78.4% | TK-10 renal 123% | ACHN renal 100% | CAKI-1 renal 84% | A498 renal 85.9% | CCRF-CEM leukemia 84.3% | MOLT-4 leukemia 77.1%

CCN(CCNc1ccc(C)c2sc3ccccc3c(=O)c12)CC(C)(C)O
inactive: SK-MEL-2 melanoma 77.3% | EKVX NSCLC 101% | SN12C renal 101% | UO-31 renal 70.2% | TK-10 renal 89.7% | ACHN renal 79.7% | CAKI-1 renal 79% | A498 renal 81% | CCRF-CEM leukemia 39.9% | MOLT-4 leukemia 40%

c1ccc2cc3nc4cc5ccccc5cc4nc3cc2c1
inactive: SK-MEL-2 melanoma 104% | EKVX NSCLC 100% | SN12C renal 88.6% | UO-31 renal 89% | TK-10 renal 108% | ACHN renal 97.4% | CAKI-1 renal 113% | A498 renal 107% | MOLT-4 leukemia 109%
active: CCRF-CEM leukemia -24.9%

Cc1nc2ccccc2n1CC1NC(=O)NC1=O (stereo not given)
inactive: SK-MEL-2 melanoma 104% | EKVX NSCLC 97.9% | SN12C renal 97.7% | UO-31 renal 94.7% | TK-10 renal 102% | ACHN renal 102% | CAKI-1 renal 96% | A498 renal 88.8% | CCRF-CEM leukemia 107% | MOLT-4 leukemia 96%

COc1ccc(-c2nc3sccn3c2-c2cc(-c3cc(OC)c(OC)c(OC)c3)on2)cc1
active: UO-31 renal -60.9%
inactive: SK-MEL-2 melanoma 142% | EKVX NSCLC 98.9% | SN12C renal 105% | TK-10 renal 162% | ACHN renal 98.7% | CAKI-1 renal 127% | A498 renal 74.4% | CCRF-CEM leukemia 34.6% | MOLT-4 leukemia 40.3%

CCOC(=O)c1c(/C=C/C(=O)O)nc2ccccc2c1/C=C/c1ccccc1
active: A498 renal 8.83%
inactive: SK-MEL-2 melanoma 47.4% | EKVX NSCLC 61.6% | SN12C renal 27.1% | UO-31 renal 42.5% | TK-10 renal 65.5% | ACHN renal 43.2% | CAKI-1 renal 62.3% | CCRF-CEM leukemia 17.1% | MOLT-4 leukemia 25.5%

COc1ccc(NC(=O)CSc2nnc(-c3cc(-c4ccc(S(N)(=O)=O)cc4)nc4ccccc34)n2-c2ccccc2)cc1
inactive: SK-MEL-2 melanoma 93% | EKVX NSCLC 78.5% | SN12C renal 81.6% | UO-31 renal 74.5% | TK-10 renal 103% | ACHN renal 81.6% | CAKI-1 renal 61.2% | A498 renal 54.3% | CCRF-CEM leukemia 73.2% | MOLT-4 leukemia 58%

COc1cc(C(=O)c2cc(C)c3[nH]c4ccc(Cl)cc4c3c2C)cc(OC)c1OC
active: A498 renal -9.44%
inactive: SK-MEL-2 melanoma 57.6% | EKVX NSCLC 50.2% | SN12C renal 17.5% | UO-31 renal 24.6% | TK-10 renal 87.5% | ACHN renal 24.2% | CAKI-1 renal 21% | CCRF-CEM leukemia 17.2% | MOLT-4 leukemia 20.7%

CCc1ccccc1-n1c(-c2ccc(Cl)cc2)cc(-c2ccc(OC)cc2)c(C#N)c1=O
active: CCRF-CEM leukemia -41.4%
inactive: SK-MEL-2 melanoma 91.5% | EKVX NSCLC 96.1% | SN12C renal 99.4% | UO-31 renal 81.5% | TK-10 renal 136% | ACHN renal 114% | CAKI-1 renal 99.8% | A498 renal 110% | MOLT-4 leukemia 103%

O=c1[nH]nc(-c2ccccc2)c2c(-c3ccccc3)onc12
inactive: SK-MEL-2 melanoma 30.7% | EKVX NSCLC 25.4% | SN12C renal 56.3% | UO-31 renal 16.9% | TK-10 renal 62.5% | ACHN renal 47.5% | CAKI-1 renal 28.7% | CCRF-CEM leukemia 21.3% | MOLT-4 leukemia 30.2%
active: A498 renal 7.76%

O=C(N/N=C/C=C/c1ccc([N+](=O)[O-])o1)c1cc2ccccc2cc1O
active: SK-MEL-2 melanoma -44.6% | EKVX NSCLC -15.9% | SN12C renal -10.7% | UO-31 renal -71.9% | TK-10 renal 2.31% | ACHN renal -3% | A498 renal -82.4% | CCRF-CEM leukemia 5.15% | MOLT-4 leukemia 4.89%
inactive: CAKI-1 renal 12.7%

CC1(C)CC(=O)C2=C(C1)N(c1ccc(OC(F)(F)F)cc1)C(N)=C(C#N)C2c1ccc(Cl)cc1 (stereo not given)
inactive: SK-MEL-2 melanoma 90.7% | EKVX NSCLC 84.6% | SN12C renal 80% | UO-31 renal 89.9% | TK-10 renal 89.7% | ACHN renal 71.4% | CAKI-1 renal 60.8% | A498 renal 94.4% | CCRF-CEM leukemia 96.5% | MOLT-4 leukemia 95.4%

COc1cc(C2CC(=O)Nc3c2c(C)nn3-c2nc3ccccc3[nH]2)cc2c1OCC(=O)N2 (stereo not given)
active: MOLT-4 leukemia -20.1%
inactive: SK-MEL-2 melanoma 68.1% | EKVX NSCLC 79.3% | SN12C renal 76.3% | UO-31 renal 51.9% | TK-10 renal 87.3% | ACHN renal 70.4% | CAKI-1 renal 95.1% | A498 renal 21.4% | CCRF-CEM leukemia 12.7%

O=C1/C(=C\c2c[nH]c3ccccc23)c2ccccc2N1c1c(Cl)cccc1Cl
inactive: SK-MEL-2 melanoma 15.8% | UO-31 renal 20.7% | A498 renal 19.2% | CCRF-CEM leukemia 11.6%
active: EKVX NSCLC -5.29% | SN12C renal -29.6% | TK-10 renal -29.4% | ACHN renal 3.26% | CAKI-1 renal -38.6% | MOLT-4 leukemia -13.1%

O=S(=O)(NCCCNc1cc(-c2c(-c3cccc(O)c3)nc3sccn23)ccn1)c1cccc(Cl)c1
inactive: SK-MEL-2 melanoma 63.7% | EKVX NSCLC 58.6% | SN12C renal 27% | UO-31 renal 31.5% | TK-10 renal 94.4% | ACHN renal 41.6% | CAKI-1 renal 43% | A498 renal 80.4% | CCRF-CEM leukemia 22.8% | MOLT-4 leukemia 15.2%

Cc1ccc(-c2cc(-c3cccnc3)[nH]c(=O)c2C#N)cc1
inactive: SK-MEL-2 melanoma 120% | EKVX NSCLC 101% | SN12C renal 104% | UO-31 renal 84.1% | TK-10 renal 116% | ACHN renal 103% | CAKI-1 renal 87% | A498 renal 82.4% | CCRF-CEM leukemia 101% | MOLT-4 leukemia 115%

COc1cc(C2CC(=O)Nc3c2c(C)nn3-c2nc3ccccc3[nH]2)c(OC)c(OC)c1OC (stereo not given)
active: A498 renal -9.27%
inactive: SK-MEL-2 melanoma 50% | EKVX NSCLC 86.4% | SN12C renal 73.9% | UO-31 renal 62.3% | TK-10 renal 12.5% | ACHN renal 86.6% | CAKI-1 renal 43.6% | CCRF-CEM leukemia 39.6% | MOLT-4 leukemia 20.3%

Cc1ccc(N2CCN(C(=S)c3cccs3)CC2)cc1
inactive: SK-MEL-2 melanoma 94.9% | EKVX NSCLC 108% | SN12C renal 102% | UO-31 renal 94.8% | TK-10 renal 87.3% | ACHN renal 120% | CAKI-1 renal 96.4% | A498 renal 99.1% | CCRF-CEM leukemia 95.3% | MOLT-4 leukemia 93.6%

COc1cccc2c1C(=O)c1c(O)c3c(c(O)c1C2=O)CC(O)(/C(C)=N/NC(=O)CCCCC(=O)N/N=C(\C)C1(O)Cc2c(O)c4c(c(O)c2C(OC2CC(N)C(O)C(C)O2)C1)C(=O)c1c(OC)cccc1C4=O)CC3OC1CC(N)C(O)C(C)O1 (stereo not given)
active: SK-MEL-2 melanoma -56.9% [5 µM] | EKVX NSCLC -16.2% [5 µM] | SN12C renal -2.85% [5 µM] | UO-31 renal -16.9% [5 µM] | TK-10 renal -29.5% [5 µM] | ACHN renal -33.6% [5 µM] | CAKI-1 renal -40% [5 µM] | A498 renal -84.5% [5 µM] | CCRF-CEM leukemia -26.4% [5 µM] | MOLT-4 leukemia -46.8% [5 µM]

CCOC(=O)C/C(C)=N\NC(=O)c1ccncc1
inactive: SK-MEL-2 melanoma 120% | EKVX NSCLC 89.6% | SN12C renal 99.9% | UO-31 renal 101% | TK-10 renal 95.8% | ACHN renal 103% | CAKI-1 renal 52.4% | A498 renal 96.8% | CCRF-CEM leukemia 99.7% | MOLT-4 leukemia 93.9%

CN(C)CCC=C1c2ccccc2C(C)(C)c2ccccc21
inactive: SK-MEL-2 melanoma 74.4% | EKVX NSCLC 110% | SN12C renal 71.2% | UO-31 renal 58.1% | TK-10 renal 98.3% | ACHN renal 90.5% | CAKI-1 renal 91.2% | A498 renal 91% | CCRF-CEM leukemia 49.6% | MOLT-4 leukemia 72.9%

N#Cc1nc(C#N)c(Sc2ccccc2)c(Sc2ccccc2)c1Sc1ccccc1
inactive: CAKI-1 renal 17.7%
active: SK-MEL-2 melanoma -64.1% | EKVX NSCLC 8.11% | SN12C renal 0.446% | UO-31 renal -72.1% | TK-10 renal -36.8% | ACHN renal -78% | A498 renal -14.1% | CCRF-CEM leukemia -7.95% | MOLT-4 leukemia -19.2%

COc1ccc(/C=C/c2c(C(=O)/C=C/c3cccs3)c(C)nc3ccccc23)cc1
inactive: SK-MEL-2 melanoma 89.6% | EKVX NSCLC 84.8% | SN12C renal 79.1% | UO-31 renal 56.4% | TK-10 renal 116% | ACHN renal 82.2% | CAKI-1 renal 57.2% | A498 renal 53.3% | CCRF-CEM leukemia 64.5% | MOLT-4 leukemia 60.1%

CC(C)C(NC(=O)C1(NC(=O)OCc2ccccc2)CCCC1)C(=O)O (stereo not given)
inactive: SK-MEL-2 melanoma 107% | EKVX NSCLC 110% | SN12C renal 102% | UO-31 renal 81% | TK-10 renal 108% | ACHN renal 96.8% | CAKI-1 renal 102% | A498 renal 102% | CCRF-CEM leukemia 104% | MOLT-4 leukemia 96%

COc1cc(/C=N/Nc2ncc(-c3cc4cc5c(cc4o3)OCO5)s2)cc(OC)c1OC
inactive: SK-MEL-2 melanoma 79.7% | EKVX NSCLC 71.4% | SN12C renal 71.2% | UO-31 renal 66.8% | TK-10 renal 101% | ACHN renal 74.3% | CAKI-1 renal 64.2% | A498 renal 75.6% | CCRF-CEM leukemia 26% | MOLT-4 leukemia 18.6%
